Reference: PubChem BioAssay (EPA / NIEHS)
Values joined by “and” are separate entries in the source; they are usually repeats but may differ in a detail not shown here. Identical values can stand only once. Results filed as inconclusive are left out. Some compounds were tested as several samples or in several runs, with calls that do not always agree. Active and inactive are the calls of the source. How the source made its calls, unless noted: active means hit-call score of the fitted dose curve at least 0.9, where 1 is the maximum; inactive means score below 0.9.

Experiments:
[1] = biological target: Paired box protein Pax-6 (Homo sapiens) (UniProt P26367); test: ATG_Pax6_CIS: Attagene CIS-FACTORIAL HepG2 Assay for human Paired Box 6 (PAX6) (AID 2282956); settings: HepG2 CIS-FACTORIAL PAX6 reporter transcription, RNA readout; actives raise or lower the signal
Chain of Paired box protein Pax-6 (Homo sapiens) (P26367 whole entry, looked up): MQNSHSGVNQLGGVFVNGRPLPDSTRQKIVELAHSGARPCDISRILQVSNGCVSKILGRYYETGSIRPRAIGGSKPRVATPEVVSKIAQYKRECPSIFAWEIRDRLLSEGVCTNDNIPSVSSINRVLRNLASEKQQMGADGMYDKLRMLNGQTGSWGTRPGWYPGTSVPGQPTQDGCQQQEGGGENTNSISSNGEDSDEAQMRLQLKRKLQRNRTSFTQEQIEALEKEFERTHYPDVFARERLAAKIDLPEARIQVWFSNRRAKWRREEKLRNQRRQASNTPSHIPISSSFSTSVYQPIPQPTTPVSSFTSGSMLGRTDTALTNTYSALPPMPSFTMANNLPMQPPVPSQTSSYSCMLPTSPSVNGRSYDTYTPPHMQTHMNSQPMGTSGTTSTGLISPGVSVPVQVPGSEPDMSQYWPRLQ
How it was run: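 After twenty-four hours of chemical exposure, transfected HepG2 cells are harvested for RNA. Cis-promoter reporter transcripts are amplified, fluorescently labelled and sized by capillary electrophoresis, with gain and loss of signal scored against DMSO.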

[2] = ATG_PPRE_CIS: Attagene CIS-FACTORIAL HepG2 Assay for human Peroxisome Proliferator-activated Response Element (PPRE) (AID 2282958); settings: HepG2 PPRE cis-element reporter, Attagene transcription factor profiling; actives raise or lower the signal
How it was run: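 Transcript-level reporter induction in transfected HepG2 cells after 24 h chemical exposure, quantified by fluorescence from RT-PCR products separated by capillary electrophoresis.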

[3] = ATG_RORE_CIS: Attagene CIS-FACTORIAL HepG2 Assay for human RAR-related Orphan Receptor Element (RORE) (AID 2282959); settings: HepG2 Attagene cis-factorial RORE reporter, mRNA; actives raise or lower the signal
How it was run: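 Multiplexed reporter assay measuring mRNA induction from a cis promoter element in transiently transfected HepG2 cells after 24 h treatment. Detection via RT-PCR and capillary electrophoresis fluorescence; DMSO serves as baseline.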

[4] = ATG_Sox_CIS: Attagene CIS-FACTORIAL HepG2 Assay for human SRY-box transcription factor (SOX) (AID 2282960); settings: HepG2 Attagene cis-factorial SOX reporter, mRNA; actives raise or lower the signal
How it was run: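 Cells were transfected with reporter constructs under cis-regulatory promoters, then exposed to chemicals for 24 h. Reporter transcripts were quantified by fluorescence after RT-PCR and capillary electrophoresis; activity was fitted in both directions against DMSO.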

[5] = biological target: Transcription factor Sp1 (Homo sapiens) (UniProt P08047); test: ATG_Sp1_CIS: Attagene CIS-FACTORIAL HepG2 Assay for human Specificity Protein 1 (Sp1) (AID 2282961); settings: HepG2 Sp1 cis-reporter transcription, actives raise or lower the signal
Chain of Transcription factor Sp1 (Homo sapiens) (P08047 whole entry, looked up): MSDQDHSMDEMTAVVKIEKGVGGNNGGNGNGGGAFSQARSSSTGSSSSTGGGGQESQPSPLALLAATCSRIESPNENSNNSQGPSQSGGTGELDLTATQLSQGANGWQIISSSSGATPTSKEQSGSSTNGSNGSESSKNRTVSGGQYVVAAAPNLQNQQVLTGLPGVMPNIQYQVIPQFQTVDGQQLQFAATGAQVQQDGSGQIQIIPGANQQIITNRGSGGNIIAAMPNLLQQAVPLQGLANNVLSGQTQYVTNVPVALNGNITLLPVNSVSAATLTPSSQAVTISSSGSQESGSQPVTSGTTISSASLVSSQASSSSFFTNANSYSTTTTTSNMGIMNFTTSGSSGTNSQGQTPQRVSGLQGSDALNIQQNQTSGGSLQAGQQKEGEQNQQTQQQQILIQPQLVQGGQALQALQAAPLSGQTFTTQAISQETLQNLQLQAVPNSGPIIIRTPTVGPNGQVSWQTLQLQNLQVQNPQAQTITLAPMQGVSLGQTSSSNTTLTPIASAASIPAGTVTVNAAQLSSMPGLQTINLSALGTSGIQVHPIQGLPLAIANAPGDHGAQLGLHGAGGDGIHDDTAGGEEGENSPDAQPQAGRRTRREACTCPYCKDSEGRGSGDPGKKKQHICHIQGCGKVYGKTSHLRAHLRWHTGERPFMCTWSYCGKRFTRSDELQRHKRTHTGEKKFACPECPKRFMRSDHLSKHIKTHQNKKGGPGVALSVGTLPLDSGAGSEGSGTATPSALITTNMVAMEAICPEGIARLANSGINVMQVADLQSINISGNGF
How it was run: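 Measures mRNA induction of an Sp1-linked reporter in HepG2 cells 24 h post-dosing. Multiplexed reporters read by RT-PCR and capillary electrophoresis; DMSO serves as negative control and baseline.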

[6] = ATG_SREBP_CIS: Attagene CIS-FACTORIAL HepG2 Assay for human Sterol Regulatory Element Binding (SREBP) (AID 2282962); settings: HepG2 Attagene cis-factorial SREBP reporter, mRNA; actives raise or lower the signal
How it was run: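 Twenty-four hours after chemical dosing of transfected HepG2 cultures, reporter RNA was converted to cDNA, amplified, end-labelled with 6-FAM and resolved by capillary electrophoresis. Responses were fitted relative to DMSO.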

[7] = biological target: Signal transducer and activator of transcription 3 (Homo sapiens) (UniProt P40763); test: ATG_STAT3_CIS: Attagene CIS-FACTORIAL HepG2 Assay for human Signal Transducer and Activator of Transcription 3 (STAT3) (AID 2282963); settings: HepG2, Attagene cis-factorial STAT3 reporter transcription; actives raise or lower the signal
Chain of Signal transducer and activator of transcription 3 (Homo sapiens) (P40763 whole entry, looked up): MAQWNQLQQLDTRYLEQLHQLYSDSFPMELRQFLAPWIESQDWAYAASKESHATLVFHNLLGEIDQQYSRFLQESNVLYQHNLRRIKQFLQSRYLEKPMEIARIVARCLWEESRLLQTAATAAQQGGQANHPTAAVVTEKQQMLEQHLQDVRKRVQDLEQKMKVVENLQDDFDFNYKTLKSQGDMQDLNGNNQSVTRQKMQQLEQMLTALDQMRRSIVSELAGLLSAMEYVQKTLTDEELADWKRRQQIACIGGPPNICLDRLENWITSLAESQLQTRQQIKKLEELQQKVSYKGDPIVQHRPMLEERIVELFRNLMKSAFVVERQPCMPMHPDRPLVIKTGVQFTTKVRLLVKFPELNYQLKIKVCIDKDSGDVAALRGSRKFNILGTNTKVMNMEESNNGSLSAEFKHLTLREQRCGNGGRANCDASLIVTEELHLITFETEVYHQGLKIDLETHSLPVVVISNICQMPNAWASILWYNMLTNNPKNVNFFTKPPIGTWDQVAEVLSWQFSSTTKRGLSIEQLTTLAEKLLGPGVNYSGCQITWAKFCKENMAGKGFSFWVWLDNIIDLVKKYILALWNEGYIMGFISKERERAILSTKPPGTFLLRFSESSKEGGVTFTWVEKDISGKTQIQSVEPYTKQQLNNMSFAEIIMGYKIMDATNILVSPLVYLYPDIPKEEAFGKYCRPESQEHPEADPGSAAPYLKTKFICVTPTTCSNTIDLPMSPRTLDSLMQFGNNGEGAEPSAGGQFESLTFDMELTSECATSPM
How it was run: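 Transcript-level reporter assay. HepG2 transient MRTU transfection, 24 h exposure, fluorescence detection after RT-PCR and CE; DMSO baseline.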

[8] = ATG_TA_CIS: Attagene CIS-FACTORIAL HepG2 Assay for human TA Basal Promoter (AID 2282964); settings: HepG2 Attagene CIS-factorial TA basal promoter reporter; actives raise or lower the signal
How it was run: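 Transfected HepG2, 24 h compound exposure; RNA → RT-PCR → FAM primer extension → HpaI cut → CE fluorescence. Gain/loss-of-signal fitted against DMSO negative control. Background-control readout.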

[9] = ATG_TCF_b_cat_CIS: Attagene CIS-FACTORIAL HepG2 Assay for human T-Cell-Factor with beta-catenin (TCF/b-cat) (AID 2282965); settings: HepG2 TCF/beta-catenin cis-reporter transcription, actives raise or lower the signal
How it was run: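 HepG2 cells transiently transfected with multiple cis-promoter-regulated reporter transcription units, so endogenous transcription factor activity is measured. Reporter mRNA read 24 hours after dosing by RT-PCR, fluorescent labelling and capillary electrophoresis; bidirectional fitting against DMSO.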

[10] = ATG_TAL_CIS: Attagene CIS-FACTORIAL HepG2 Assay for human TAL Basal Promoter (AID 2282966); settings: HepG2 Attagene cis-factorial TAL promoter reporter; actives raise or lower the signal;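 further: background control endpoint measuring basal TAL promoter reporter mRNA not a specific factor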
How it was run: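 Fluorescence of labelled reporter cDNA fragments, resolved by capillary electrophoresis, gave the readout. Human HepG2 liver cells carried transiently transfected cis-element reporter units and were treated for 24 hours; activity was fitted bidirectionally against DMSO.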

[11] = ATG_VDRE_CIS: Attagene CIS-FACTORIAL HepG2 Assay for human Vitamin D Receptor Element (VDRE) (AID 2282968); settings: HepG2 VDRE cis-reporter transcription, actives raise or lower the signal
How it was run: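 RT-PCR/CE readout of reporter mRNA; HepG2, transient transfection, 24 h dosing; DMSO baseline; bidirectional analysis.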

[12] = biological target: Nuclear receptor subfamily 1 group I member 3 (Homo sapiens) (UniProt Q14994); test: ATG_CAR_TRANS: Attagene TRANS-FACTORIAL HepG2 Assay for human Constitutive Androstane Receptor (CAR) (AID 2282969; active means hit-call score of the fitted dose curve at least 0.9, where 1 is the maximum;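 further: activators raise reporter mRNA above DMSO so AC50 marks induction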); settings: HepG2 Attagene TRANS-FACTORIAL CAR reporter
Chain of Nuclear receptor subfamily 1 group I member 3 (Homo sapiens) (Q14994 whole entry, looked up, the tested form may be a part): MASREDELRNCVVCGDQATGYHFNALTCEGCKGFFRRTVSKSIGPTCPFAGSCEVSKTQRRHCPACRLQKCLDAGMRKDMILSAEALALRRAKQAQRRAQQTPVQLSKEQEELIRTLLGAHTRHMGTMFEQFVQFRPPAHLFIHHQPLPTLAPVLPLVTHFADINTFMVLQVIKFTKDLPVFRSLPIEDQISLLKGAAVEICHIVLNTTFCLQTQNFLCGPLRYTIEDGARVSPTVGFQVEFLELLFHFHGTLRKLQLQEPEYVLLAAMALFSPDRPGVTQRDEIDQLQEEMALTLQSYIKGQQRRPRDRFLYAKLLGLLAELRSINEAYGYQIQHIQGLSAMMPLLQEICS
How it was run: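 HepG2 cells transiently transfected with multiplexed GAL4-UAS reporter units expressing chimeric NR-Gal4 proteins; compound exposure 24 h. Reporter mRNA measured by RT-PCR, 6-FAM labelling, HpaI digestion and capillary electrophoresis; gain-of-signal fitted against DMSO baseline.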

[13] = biological target: Steroid hormone receptor ERR1 (Homo sapiens) (UniProt P11474); test: ATG_ERRa_TRANS: Attagene TRANS-FACTORIAL HepG2 Assay for human Estrogen-Related Receptor alpha (ERRa) (AID 2282971; active means hit-call score of the fitted dose curve at least 0.9, where 1 is the maximum); settings: HepG2 Attagene TRANS reporter, ERRa transactivation
Chain of Steroid hormone receptor ERR1 (Homo sapiens) (P11474 whole entry, looked up, the tested form may be a part): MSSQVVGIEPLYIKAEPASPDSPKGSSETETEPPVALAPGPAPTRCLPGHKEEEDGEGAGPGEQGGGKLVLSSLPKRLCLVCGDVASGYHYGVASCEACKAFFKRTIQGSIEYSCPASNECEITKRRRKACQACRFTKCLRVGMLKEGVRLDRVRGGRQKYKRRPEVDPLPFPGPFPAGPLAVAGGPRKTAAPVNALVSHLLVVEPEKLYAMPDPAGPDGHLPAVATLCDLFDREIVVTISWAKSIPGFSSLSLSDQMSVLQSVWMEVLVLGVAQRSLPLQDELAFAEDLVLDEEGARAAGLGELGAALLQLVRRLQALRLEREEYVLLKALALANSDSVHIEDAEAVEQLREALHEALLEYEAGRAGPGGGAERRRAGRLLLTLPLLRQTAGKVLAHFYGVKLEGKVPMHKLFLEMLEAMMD
How it was run: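 Reporter transcript induction was quantified by RT-PCR and capillary electrophoresis of FAM-labelled, HpaI-cut products after 24 h treatment of HepG2 cells carrying transiently transfected GAL4-UAS reporter units and an exogenous ERRa-Gal4 fusion; activity scored as increase over DMSO.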

[14] = biological target: X-box-binding protein 1 (Homo sapiens) (UniProt P17861); test: ATG_Xbp1_CIS: Attagene CIS-FACTORIAL HepG2 Assay for human X-box Binding Protein 1 (XBP1) (AID 2282972); settings: HepG2 XBP1 cis-element reporter, Attagene multiplex; actives raise or lower the signal
Chain of X-box-binding protein 1 (Homo sapiens) (P17861 whole entry, looked up): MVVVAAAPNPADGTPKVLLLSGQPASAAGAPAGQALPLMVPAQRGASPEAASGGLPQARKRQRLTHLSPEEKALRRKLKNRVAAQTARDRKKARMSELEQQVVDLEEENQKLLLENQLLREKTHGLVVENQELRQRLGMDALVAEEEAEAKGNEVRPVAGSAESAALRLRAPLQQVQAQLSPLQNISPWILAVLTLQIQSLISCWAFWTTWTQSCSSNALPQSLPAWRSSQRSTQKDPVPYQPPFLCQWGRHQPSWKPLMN
How it was run: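 After a 24-hour chemical exposure of HepG2 cells carrying cis-regulated reporters, reporter mRNA levels are assessed. Quantification uses RT-PCR, 6-FAM labelling and capillary electrophoresis. Gain- or loss-of-signal is fitted against DMSO.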

[15] = ATG_M_19_TRANS: Attagene TRANS-FACTORIAL HepG2 Assay for M19 Transcription Factor (Internal Marker) (AID 2282974; active means hit-call score of the fitted dose curve at least 0.9, where 1 is the maximum); settings: HepG2 Attagene TRANS-FACTORIAL M19 internal marker reporter
How it was run: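 After transfection of HepG2 with GAL4-UAS-driven reporter constructs, cells are dosed for 24 h. Total RNA is reverse-transcribed, reporter sequences PCR-amplified and labelled, then HpaI-digested and sized by capillary electrophoresis.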

[16] = ATG_GAL4_TRANS: Attagene TRANS-FACTORIAL HepG2 Assay for GAL4 (Internal Marker) (AID 2282976; active means hit-call score of the fitted dose curve at least 0.9, where 1 is the maximum); settings: HepG2 Attagene TRANS GAL4 internal marker reporter
How it was run: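 First, HepG2 cells were transfected with reporter units under GAL4-UAS control. Next, they were treated with chemical for 24 h. Finally, RNA was reverse-transcribed, PCR-amplified, FAM-labelled and resolved by capillary electrophoresis, with induction scored against DMSO.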

[17] = biological target: Estrogen receptor (Homo sapiens) (UniProt P03372); test: ATG_ERa_TRANS: Attagene TRANS-FACTORIAL HepG2 Assay for human Estrogen Receptor alpha (ERa) (AID 2282970; active means hit-call score of the fitted dose curve at least 0.9, where 1 is the maximum); settings: HepG2 Attagene TRANS ERa GAL4 reporter, mRNA
Chain of Estrogen receptor (Homo sapiens) (P03372 whole entry, looked up, the tested form may be a part): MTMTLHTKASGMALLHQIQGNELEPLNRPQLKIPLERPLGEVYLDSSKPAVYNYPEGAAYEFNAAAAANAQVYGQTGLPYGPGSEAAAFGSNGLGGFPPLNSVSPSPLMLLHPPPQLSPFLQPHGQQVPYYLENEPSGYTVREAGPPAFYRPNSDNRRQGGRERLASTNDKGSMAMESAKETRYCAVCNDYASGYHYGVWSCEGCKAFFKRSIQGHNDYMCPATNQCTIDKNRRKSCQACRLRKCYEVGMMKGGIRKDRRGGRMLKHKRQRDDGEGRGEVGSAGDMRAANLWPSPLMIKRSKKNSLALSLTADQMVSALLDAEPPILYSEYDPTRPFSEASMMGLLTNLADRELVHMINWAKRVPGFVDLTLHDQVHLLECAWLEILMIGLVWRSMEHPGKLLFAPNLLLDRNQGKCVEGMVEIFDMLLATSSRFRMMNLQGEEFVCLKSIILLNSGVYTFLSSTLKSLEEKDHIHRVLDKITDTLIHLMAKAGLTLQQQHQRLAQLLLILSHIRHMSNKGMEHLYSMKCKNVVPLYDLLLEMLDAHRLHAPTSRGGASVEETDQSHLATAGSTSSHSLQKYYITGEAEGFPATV
How it was run: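 Human liver HepG2, transient transfection of multiple GAL4-UAS reporter units; TRANS format (exogenous NR-Gal4 chimera). 24 h dosing. Readout: reporter mRNA, RT-PCR, 6-FAM primer extension, HpaI digest, capillary electrophoresis. Positive direction vs DMSO.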

[18] = ATG_TGFb_CIS: Attagene CIS-FACTORIAL HepG2 Assay for human Transforming Growth Factor (TGF) (AID 2282967); settings: HepG2 Attagene CIS TGFb reporter, mRNA transcription; actives raise or lower the signal
How it was run: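 Readout: fluorescently labeled reporter cDNA fragments resolved by capillary electrophoresis after RT-PCR. Transfected HepG2 cells dosed for 24 h; endogenous TF activity at TGFB1-linked cis element; gain or loss fitted relative to DMSO.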

[19] = ATG_Hpa5_TRANS: Attagene TRANS-FACTORIAL HepG2 Assay for human GAL4-Hpa5 Hepatocyte Transcription Factor Basal Promoter (AID 2282975; active means hit-call score of the fitted dose curve at least 0.9, where 1 is the maximum;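 further: hits are increases in reporter mRNA over DMSO baseline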); settings: HepG2 Attagene GAL4-Hpa5 transcription reporter
How it was run: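 Basal-promoter GAL4 background control within the HepG2 trans-factorial panel of transiently transfected reporter units. Reporter mRNA is measured 24 h after dosing by RT-PCR and capillary electrophoresis, fitted for gain of signal versus DMSO.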

Measured: AC50

COc1nc(C)nc(NC(=O)NS(=O)(=O)c2ccccc2OCCCl)n1
not listed: [17] | [18] | [19]
inactive: all other assays above

O=C(Nc1ccc([N+](=O)[O-])cc1Cl)c1cc(Cl)ccc1O
inactive: [1] | [2] | [4] | [8] | [9] | [10] | [15]
active: [3] 1.19 µM | [5] 0.7 µM | [6] 0.7 µM | [14] 0.493 µM

C[C@]12C[C@H](O)[C@H]3[C@@H](CCC4=CC(=O)CC[C@@]43C)[C@@H]1CC[C@@H]2C(=O)CO
inactive: [1] | [2] | [3] | [4] | [5] | [6] | [7] | [8] | [9] | [10] | [17] | [14] | [15]
active: [17] 100 µM and 49.6 µM

COC(=O)CSc1cc(N=c2sc(=O)n3n2CCCC3)c(F)cc1Cl
active: [2] 10.4 µM
not listed: [7] | [12] | [13] | [15] | [16] | [17]
inactive: all other assays above

CCOC(=O)C(C)Oc1ccc(Oc2nc3ccc(Cl)cc3o2)cc1 (stereo not drawn)
not listed: [3] | [7] | [13] | [16] | [17]
inactive: all other assays above

COC(=O)c1ccccc1S(=O)(=O)NC(=O)Nc1nc(OC(F)F)cc(OC(F)F)n1
not listed: [7] | [13] | [16] | [19]
inactive: all other assays above

CCCN(CCC)C(=O)SCC
not listed: [2] | [7] | [13] | [16] | [18]
inactive: all other assays above

CCCCC(CC)COC(=O)c1ccccc1C(=O)O (stereo not drawn)
not listed: [2] | [7] | [13] | [17]
inactive: all other assays above

CCCCCOC(=O)COc1cc(N2C(=O)C3=C(CCCC3)C2=O)c(F)cc1Cl
active: [9] 26.6 µM
not listed: [2] | [7] | [12] | [13] | [16] | [18]
inactive: all other assays above

CCSC(=O)N(CC(C)C)CC(C)C
not listed: [13] | [15] | [16]
inactive: all other assays above

Cc1nn(C)c(Oc2ccccc2)c1C=NOCc1ccc(C(=O)OC(C)(C)C)cc1
active: [1] 1.88 µM | [2] 0.0423 µM | [5] 0.0212 µM | [11] 0.698 µM | [14] 0.0386 µM
not listed: [7] | [12] | [16] | [18] | [19]
inactive: all other assays above

CCOC(=O)COc1cc(-n2ncc(C(F)(F)F)c(C)c2=O)c(F)cc1Cl
not listed: [7] | [12] | [13] | [16] | [18]
inactive: all other assays above

CCCCC(CC)CN1C(=O)C2C3C=CC(C3)C2C1=O (stereo not drawn)
active: [2] 50 µM | [3] 34 µM | [11] 23.8 µM | [17] 50 µM
not listed: [7] | [18] | [19]
inactive: all other assays above

C=CCOC(Cn1ccnc1)c1ccc(Cl)cc1Cl (stereo not drawn)
active: [1] 50 µM | [6] 6.99 µM | [11] 3.43 µM
not listed: [7] | [13] | [17] | [19]
inactive: all other assays above

COC(=O)c1ccc(CNS(C)(=O)=O)cc1S(=O)(=O)NC(=O)Nc1nc(OC)cc(OC)n1
not listed: [7] | [13] | [15] | [16] | [18] | [19]
inactive: all other assays above
